Among all 5,500 compounds or so, about 2,000 (36%) were called active. Inconclusive results (about 18%) are left out. Rule as the data show it: active = normalized growth mostly below about 0.91 (no sharp cut-off); inconclusive = no clear call, values can overlap the other calls; inactive = mostly above about 0.92. Some of the results follow.
Test: chemical genetic growth profiling, strain panel (AID 1159580);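 also: tested at 20 µM; growth read once vehicle control cultures reached saturation at 30 °C; 1 = growth at the plate median or of vehicle wells; lower values mean less growth of the strain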
Details: growth OD

Measured: normalized growth

COc1cc2c(cc1OC)C1Cc3ccc(OC)c(OC)c3CN1CC2 (configuration not stated)
inactive: S. cerevisiae deletion strains, locus YJR066W, strain TOR1, hits give low values 0.912 | S. cerevisiae deletion strains, locus YKL009W, strain mrt4, hits give low values 0.988 | S. cerevisiae deletion strains, locus YKL068W, hits give low values 0.999 | S. cerevisiae deletion strains, locus YKL085W, strain MDH1 (second series), hits give low values 0.988 | S. cerevisiae deletion strains, locus YKL085W, strain MDH1, hits give low values 0.988 | S. cerevisiae deletion strains, locus YKL160W, strain elf1, hits give low values 1.01 | S. cerevisiae deletion strains, locus YKR001C, strain vps1, hits give low values 1.01 | S. cerevisiae deletion strains, locus YKR026C, strain gcn3, hits give low values 0.979 | S. cerevisiae deletion strains, locus YKR091W, strain srl3, hits give low values 0.98 | S. cerevisiae deletion strains, locus YLL001W, strain dnm1, hits give low values 0.99 | S. cerevisiae deletion strains, locus YLL026W, hits give low values 0.989 | S. cerevisiae deletion strains, locus YLL041C, strain sdh2, hits give low values 0.975 | S. cerevisiae deletion strains, locus YLR027C, strain aat2, hits give low values 0.969 | S. cerevisiae deletion strains, locus YLR039C, strain RIC1, hits give low values 0.979 | S. cerevisiae deletion strains, locus YLR058C, strain SHM2, hits give low values 1.01 | S. cerevisiae deletion strains, locus YLR102C, strain apc9, hits give low values 0.982 | S. cerevisiae deletion strains, locus YLR113W, strain HOG1, hits give low values 0.978 | S. cerevisiae deletion strains, locus YLR221C, strain rsa3, hits give low values 0.985 | S. cerevisiae deletion strains, locus YLR258W, strain gsy2, hits give low values 0.977 | S. cerevisiae deletion strains, locus YLR262C, strain YPT6 (second series), hits give low values 0.957 | S. cerevisiae deletion strains, locus YLR262C, strain YPT6, hits give low values 0.918 | S. cerevisiae deletion strains, locus YLR268W, strain sec22, hits give low values 0.962 | S. cerevisiae deletion strains, locus YLR320W, strain mms22, hits give low values 0.982 | S. cerevisiae deletion strains, locus YLR330W, strain CHS5, hits give low values 1.01 | S. cerevisiae deletion strains, locus YLR342W, strain FKS1 (second series), hits give low values 0.957 | S. cerevisiae deletion strains, locus YLR342W, strain FKS1, hits give low values 0.968 | S. cerevisiae deletion strains, locus YLR357W, strain rsc2, hits give low values 0.994 | S. cerevisiae deletion strains, locus YLR370C, strain arc18, hits give low values 0.971 | S. cerevisiae deletion strains, locus YLR371W, strain rom2, hits give low values 1.01 | S. cerevisiae deletion strains, locus YLR384C, strain iki3, hits give low values 0.988 | S. cerevisiae deletion strains, locus YLR418C, strain cdc73, hits give low values 1.02 | S. cerevisiae deletion strains, locus YML016C, strain PPZ1, hits give low values 0.988 | S. cerevisiae deletion strains, locus YML032C, strain rad52, hits give low values 1.03 | S. cerevisiae deletion strains, locus YML120C, strain ndi1, hits give low values 0.984 | S. cerevisiae deletion strains, locus YML124C, strain tub3, hits give low values 0.987 | S. cerevisiae deletion strains, locus YMR058W, strain fet3, hits give low values 0.984 | S. cerevisiae deletion strains, locus YMR078C, strain ctf18, hits give low values 0.968 | S. cerevisiae deletion strains, locus YMR125W, strain sto1, hits give low values 0.953 | S. cerevisiae deletion strains, locus YMR129W, hits give low values 0.978 | S. cerevisiae deletion strains, locus YMR205C, strain PFK2, hits give low values 0.987 | S. cerevisiae deletion strains, locus YMR223W, strain ubp8, hits give low values 1.01 | S. cerevisiae deletion strains, locus YMR231W, strain pep5, hits give low values 0.966 | S. cerevisiae deletion strains, locus YMR263W, strain SAP30, hits give low values 1 | S. cerevisiae deletion strains, locus YMR307W, strain GAS1, hits give low values 1 | S. cerevisiae deletion strains, locus YNL067W, strain RPL9B, hits give low values 1.02 | S. cerevisiae deletion strains, locus YNL071W, strain lat1, hits give low values 0.974 | S. cerevisiae deletion strains, locus YNL128W, strain TEP1, hits give low values 0.983 | S. cerevisiae deletion strains, locus YNL153C, strain GIM3, hits give low values 1.03 | S. cerevisiae deletion strains, locus YNL183C, strain NPR1, hits give low values 0.93 | S. cerevisiae deletion strains, locus YNL209W, strain ssb2, hits give low values 1.01 | S. cerevisiae deletion strains, locus YNL233W, strain BNI4, hits give low values 1.02 | S. cerevisiae deletion strains, locus YNL248C, strain rpa49, hits give low values 0.961 | S. cerevisiae deletion strains, locus YNL250W, strain rad50, hits give low values 0.968 | S. cerevisiae deletion strains, locus YNL271C, strain bni1, hits give low values 0.976 | S. cerevisiae deletion strains, locus YNL298W, strain CLA4, hits give low values 0.991 | S. cerevisiae deletion strains, locus YNL307C, strain MCK1, hits give low values 1 | S. cerevisiae deletion strains, locus YNL322C, strain KRE1 (second series), hits give low values 0.948 | S. cerevisiae deletion strains, locus YNR049C, strain mso1, hits give low values 0.967 | S. cerevisiae deletion strains, locus YNR052C, strain pop2, hits give low values 0.993 | S. cerevisiae deletion strains, locus YOL012C, strain htz1 0.904 | S. cerevisiae deletion strains, locus YOL147C, strain pex11, hits give low values 0.99 | S. cerevisiae deletion strains, locus YOR001W, strain rrp6, hits give low values 0.957 | S. cerevisiae deletion strains, locus YOR061W, strain CKA2, hits give low values 0.996 | S. cerevisiae deletion strains, locus YOR069W, strain VPS5, hits give low values 0.984 | S. cerevisiae deletion strains, locus YOR070C, strain gyp1, hits give low values 0.984 | S. cerevisiae deletion strains, locus YOR080W, strain dia2, hits give low values 0.971 | S. cerevisiae deletion strains, locus YOR083W, strain WHI5, hits give low values 1.01 | S. cerevisiae deletion strains, locus YOR106W, strain vam3, hits give low values 0.987 | S. cerevisiae deletion strains, locus YOR136W, strain idh2, hits give low values 0.975 | S. cerevisiae deletion strains, locus YOR144C, strain elg1, hits give low values 0.989 | S. cerevisiae deletion strains, locus YOR184W, strain ser1, hits give low values 0.917 | S. cerevisiae deletion strains, locus YOR231W, strain MKK1, hits give low values 0.99 | S. cerevisiae deletion strains, locus YOR265W, strain rbl2, hits give low values 0.961 | S. cerevisiae deletion strains, locus YOR270C, strain vph1, hits give low values 0.94 | S. cerevisiae deletion strains, locus YOR290C, strain snf2, hits give low values 0.994 | S. cerevisiae deletion strains, locus YOR316C, strain cot1, hits give low values 0.99 | S. cerevisiae deletion strains, locus YPL051W, strain arl3, hits give low values 0.997 | S. cerevisiae deletion strains, locus YPL078C, strain atp4, hits give low values 0.981 | S. cerevisiae deletion strains, locus YPL106C, strain sse1, hits give low values 1.02 | S. cerevisiae deletion strains, locus YPL240C, strain hsp82, hits give low values 0.968 | S. cerevisiae deletion strains, locus YPL256C, strain CLN2, hits give low values 1 | S. cerevisiae deletion strains, locus YPR119W, strain clb2, hits give low values 0.994 | S. cerevisiae deletion strains, locus YPR141C, strain kar3, hits give low values 0.982 | S. cerevisiae deletion strains, locus YPR163C, strain tif3, hits give low values 0.989 | S. cerevisiae deletion strains, locus YPR167C, strain met16, hits give low values 0.99 | S. cerevisiae deletion strains, strain wtn01, hits give low values 0.968 | S. cerevisiae strains, strain wild type, hits give low values 1.01

Reference: PubChem BioAssay AID1159580 (chemical genetic matrix, 2015)
